{"source": "PubChem BioAssay (EPA / NIEHS)", "note": "Activity calls are given as the source filed them. How the source made its calls: active means hit-call score of the fitted dose curve at least 0.9, where 1 is the maximum; inactive means score below 0.9."}
{"test": "CCTE_Shafer_MEA_dev_network_spike_duration_std: CCTE's Neural Network Formation Assay for Standard Deviation of Network Spike Duration, Shafer Lab (AID 2284052);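 further: hits are decreases in network spike duration SD versus DMSO vehicle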", "protocol": "CCTE_Shafer_MEA_dev assay is conducted using Axion Biosystems 48 well microelectrode array (MEA) plates and Maestro recording system. Each well of the MEA plate contains a grid of 16 microelectrodes embedded in the culture surface. Electrically active cells, such as neurons, can be cultured over the electrodes, and electrical activity in these cells can be recorded extracellularly. The spontaneous firing of neurons is captured from each electrode on a microsecond timescale providing both temporally and spatially precise data. […] The CCTE_Shafer_MEA_dev assay uses primary cultures of rat cortical neurons. Recordings are made on days post-plating 5, 7, 9 and 12. As these cultures mature over time, neural networks develop functional activity and form cohesive networks in which electrical activity can be highly coordinated. CCTE_Shafer_MEA_dev_network_spike_duration_std is 1 of 19 assay components of the CCTE_Shafer_MEA_dev assay. It measures the standard deviation of the duration of network spikes (temporally-clustered groups of action potential firing across multiple electrodes) during a recording in a microelectrode array (MEA) using Axion Biosystems Maestro 768 channel amplifier with the AxIS adaptive spike detector. To collapse across multiple recordings made on days post-plating 5, 7, 9 and 12, the trapezoidal area-under-the-curve of the component is calculated.Data from the assay component CCTE_Shafer_MEA_dev_network_spike_duration_std was analyzed into 1 assay endpoint. This assay endpoint, CCTE_Shafer_MEA_dev_network_spike_duration_std, was analyzed in the negative analysis fitting direction relative to DMSO as the negative control and baseline of activity. Using a type of functional reporter, gain or loss-of-signal activity can be used to understand electrical activity.\nOn the day prior to culture, each well was coated thoroughly with 150 uL of 0.05% polyethyleneimine (PEI, Sigma Cat P3143) in 50 mM HEPES (Sigma Cat H7523) at a pH of 8. The plate was incubated at 37C for one hour. PEI was rinsed out with 500 uL of sterile water three times. Plates were stored at 4C until the day of culture. This culture was plated at a seeding density of 1.5 x 10^5 cells/well on a 48-well MEA plate, prepared as described above. Cells were administered via a 25 uL media/laminin ([…]; Sigma Cat L2020-1MG) drop directly onto the microelectrode array, as adding the cells with the laminin results in better attachment than pre-coating with laminin. After 2 hours, an additional 475 uL of cortical media was added and the cells returned to the incubator. Exposure starts at day 0 of plating and is continued over twelve days of network development until the experiment is terminated. Cells are fed with fresh medium on DIV 5 and 9, following the recordings on those days. The entire volume of media in the well is exchanged and any vehicle or compound treatment is renewed. Complete details are found in OP-NHEERL/ISTD/SBB/TJS/2015-03-r0 (available on request, email shafer.tim@epa.gov). Measurement of the electrical activity is non-invasive, and recordings can be made from the same plate over multiple different days of the culture. In cortical neurons, this allows for the measurement of extracellular action potentials over the period during which networks form in the MEA plate."}
{"smiles": "FC(F)(F)C(F)(F)C(F)(F)C(F)(F)C(F)(F)C(F)(F)C(F)(F)CCI", "outcome": "inactive"}
{"smiles": "NC(=O)C(F)(F)C(F)(F)C(F)(F)C(F)(F)C(N)=O", "outcome": "inactive"}
{"smiles": "O=S(=O)(O)CCC(F)(F)C(F)(F)C(F)(F)C(F)(F)C(F)(F)C(F)(F)C(F)(F)C(F)(F)F", "outcome": "inactive"}
{"smiles": "C=CC(=O)OCC(F)(F)C(F)(F)C(F)(F)COC(=O)C=C", "outcome": "inactive"}
{"smiles": "OCCCCC(F)(F)C(F)(F)C(F)(F)C(F)(F)F", "outcome": "inactive"}
{"smiles": "NC(=O)C(F)(F)C(F)(F)C(F)(F)F", "outcome": "inactive"}
{"smiles": "CCN(CCO)S(=O)(=O)C(F)(F)C(F)(F)C(F)(F)C(F)(F)C(F)(F)C(F)(F)C(F)(F)C(F)(F)F", "outcome": "inactive"}
{"smiles": "OCC(O)CC(F)(F)C(F)(F)C(F)(F)C(F)(F)F", "note": "(centres undefined)", "outcome": "inactive"}
{"smiles": "NC(O)(C(F)(F)F)C(F)(F)F", "outcome": "inactive"}
{"smiles": "C=CC(=O)OCCC(F)(F)C(F)(F)C(F)(F)C(F)(F)F", "outcome": "inactive"}
{"smiles": "OC(O)C(F)(F)C(F)(F)F", "outcome": "inactive"}
{"smiles": "OCC(F)(F)C(F)(F)C(F)(F)CO", "outcome": "inactive"}
{"smiles": "OCC(F)(F)C(F)(F)C(F)(F)C(F)(F)C(F)(F)C(F)(F)C(F)(F)C(F)(F)CO", "outcome": "inactive"}
{"smiles": "NC(=O)C(F)(F)C(F)(F)C(F)(F)C(F)F", "outcome": "inactive"}
{"smiles": "O=C(O)C(F)(F)C(F)(F)C(F)(F)OC(F)(F)F", "outcome": "inactive"}
{"smiles": "CNS(=O)(=O)C(F)(F)C(F)(F)C(F)(F)C(F)(F)C(F)(F)C(F)(F)C(F)(F)C(F)(F)F", "outcome": "inactive"}
{"smiles": "O=S(=O)(O)CCC(F)(F)C(F)(F)C(F)(F)C(F)(F)F", "outcome": "inactive"}
{"smiles": "OCC(F)(F)C(F)(F)C(F)(F)C(F)(F)C(F)(F)C(F)(F)CO", "outcome": "inactive"}
{"smiles": "CO[Si](C)(CCC(F)(F)C(F)(F)C(F)(F)C(F)(F)C(F)(F)C(F)(F)F)OC", "outcome": "inactive"}
